This is a sample that favours compounds with a hit; in the whole collection about 10% have one here.
CtBP-E1A inh: CtBP/E1A binding inhibition; activity change, % (test concentration not listed); AlphaScreen GST-E1A/His-CtBP binding, 1536-well; active compounds read low; hit rate 0.49% among 340,000; in the data active = activity change below about -65%; inconclusive = mostly about -30% to -63%
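AlphaScreen with 125 nM GST-E1A and 125 nM His-CtBP (5X stocks) in Tris pH 8.0, 300 mM NaCl, BSA, Tween 20, TCEP. Compounds preincubated 2 h at 37 deg C, then glutathione donor/nickel acceptor beads added for 1 h at 37 deg C in dark.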
BAZ2B inh: BAZ2B (human) inhibition. Q9UIF8. AlphaScreen BAZ2B-H3K14Ac peptide displacement. Potency, µM (doses to about 114 µM), actives largely listed as inhibitors. hit rate 4.4% among 360,000; note: nearly all actives have a fitted effect of over 60% in size
Target sequence (Q9UIF8 whole entry, looked up): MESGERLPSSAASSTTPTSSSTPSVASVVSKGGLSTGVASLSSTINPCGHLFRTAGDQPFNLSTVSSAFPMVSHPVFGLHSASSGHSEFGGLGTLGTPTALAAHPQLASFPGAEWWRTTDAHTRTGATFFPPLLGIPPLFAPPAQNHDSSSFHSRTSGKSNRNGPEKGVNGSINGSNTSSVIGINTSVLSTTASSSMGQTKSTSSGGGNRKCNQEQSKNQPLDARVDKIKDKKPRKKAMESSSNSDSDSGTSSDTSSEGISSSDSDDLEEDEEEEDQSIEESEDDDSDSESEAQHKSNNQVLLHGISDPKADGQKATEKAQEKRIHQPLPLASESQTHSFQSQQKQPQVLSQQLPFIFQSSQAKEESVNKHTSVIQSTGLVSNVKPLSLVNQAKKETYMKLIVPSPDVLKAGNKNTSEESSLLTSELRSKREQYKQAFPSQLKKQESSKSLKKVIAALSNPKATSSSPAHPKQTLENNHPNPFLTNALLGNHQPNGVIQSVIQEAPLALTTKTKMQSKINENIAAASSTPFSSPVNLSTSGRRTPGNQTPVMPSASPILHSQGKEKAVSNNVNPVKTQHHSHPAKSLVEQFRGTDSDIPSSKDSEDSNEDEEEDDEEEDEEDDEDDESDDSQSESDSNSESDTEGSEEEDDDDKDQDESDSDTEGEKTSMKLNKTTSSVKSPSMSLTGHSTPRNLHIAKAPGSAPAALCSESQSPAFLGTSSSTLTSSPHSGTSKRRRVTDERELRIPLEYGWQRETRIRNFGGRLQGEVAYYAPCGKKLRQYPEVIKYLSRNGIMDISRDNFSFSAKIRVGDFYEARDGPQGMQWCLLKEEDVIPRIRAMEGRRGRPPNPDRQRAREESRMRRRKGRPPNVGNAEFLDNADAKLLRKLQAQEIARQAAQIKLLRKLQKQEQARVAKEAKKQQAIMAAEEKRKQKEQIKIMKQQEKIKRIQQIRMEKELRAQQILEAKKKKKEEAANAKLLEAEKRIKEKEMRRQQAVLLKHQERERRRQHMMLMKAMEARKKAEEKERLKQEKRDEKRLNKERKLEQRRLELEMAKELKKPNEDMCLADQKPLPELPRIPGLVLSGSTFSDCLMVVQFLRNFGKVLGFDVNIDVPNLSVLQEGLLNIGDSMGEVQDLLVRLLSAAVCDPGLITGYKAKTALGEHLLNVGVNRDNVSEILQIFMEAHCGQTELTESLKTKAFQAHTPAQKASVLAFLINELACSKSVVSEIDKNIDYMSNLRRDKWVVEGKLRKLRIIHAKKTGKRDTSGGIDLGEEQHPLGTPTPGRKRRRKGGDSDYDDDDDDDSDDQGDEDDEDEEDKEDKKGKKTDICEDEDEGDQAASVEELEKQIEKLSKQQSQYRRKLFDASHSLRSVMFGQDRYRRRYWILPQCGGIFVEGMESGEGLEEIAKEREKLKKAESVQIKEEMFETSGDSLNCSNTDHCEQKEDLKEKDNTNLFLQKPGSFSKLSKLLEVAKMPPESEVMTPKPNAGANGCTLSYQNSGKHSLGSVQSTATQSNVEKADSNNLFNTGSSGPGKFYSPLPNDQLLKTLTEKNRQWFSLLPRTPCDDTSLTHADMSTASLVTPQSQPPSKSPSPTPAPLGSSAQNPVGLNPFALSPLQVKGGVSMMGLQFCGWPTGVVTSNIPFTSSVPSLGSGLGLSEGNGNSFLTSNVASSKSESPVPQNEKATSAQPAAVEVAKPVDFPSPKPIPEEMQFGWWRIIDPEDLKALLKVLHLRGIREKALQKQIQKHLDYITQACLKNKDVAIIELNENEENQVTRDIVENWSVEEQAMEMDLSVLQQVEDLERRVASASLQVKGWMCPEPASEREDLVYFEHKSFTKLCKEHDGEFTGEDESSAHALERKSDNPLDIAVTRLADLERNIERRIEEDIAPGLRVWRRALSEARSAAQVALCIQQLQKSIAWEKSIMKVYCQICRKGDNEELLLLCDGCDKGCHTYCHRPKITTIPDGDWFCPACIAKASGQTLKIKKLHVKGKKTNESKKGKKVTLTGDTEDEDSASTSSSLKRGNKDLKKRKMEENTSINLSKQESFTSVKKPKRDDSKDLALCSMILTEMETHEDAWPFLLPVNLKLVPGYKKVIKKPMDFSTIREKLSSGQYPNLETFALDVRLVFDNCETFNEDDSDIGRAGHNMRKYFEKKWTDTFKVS
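Complex of BAZ2B and biotin-H3K14Ac (50 nM apiece) forms over 30 min at RT, then faces library compounds up to 110 uM for another 30 min; AlphaScreen beads added, 20 min dark incubation, luminescence read.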
G9a block: G9a (human) methyltransferase inhibition; G9a H3K9 monomethylation, AlphaScreen, 2 h; hit rate 8.8% among 350,000; Potency, µM (highest dose often 102 µM), most hits filed as inhibitors; note: nearly all actives have a fitted effect of over 75% in size
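Readings reflect AlphaScreen signal from monomethyl-H3K9 antibody detection. HMT at 20 nM; substrate b-H3K9 500 nM; cofactor SAM 20 uM; 2 h RT reaction; compounds tested as titrations in qHTS with 15 min preincubation.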
Six1-Eya2 blk: blocks human Six1 binding to Eya2. AlphaScreen GST-Six1/His-Eya2 binding, biochemical; active compounds read low. hit rate 0.56% among 360,000. AID 651725. activity change, % (no concentration beside the values). Q15475+O00167; in the data active = activity change below about -65%; inconclusive = mostly about -30% to -63%
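GST-Six1 + His-Eya2 (5X stock: 250/500 nM); Tris pH 8.0, 300 mM NaCl, 0.05% BSA, 0.02% Tween 20; GSH donor/Ni acceptor beads; 1 h 37 °C dark; AlphaScreen readout.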
JMJD2A Tudor inh: blocks the human JMJD2A Tudor domain. AlphaScreen JMJD2A-Tudor / H3K4me3 peptide binding. Potency, µM (series often up to 114 µM), hits mostly inhibitors. hit rate 4.4% among 390,000. AID 504339; note: nearly all actives have a fitted effect of over 50% in size
HP1b binding inh: inhibitors of HP1-beta chromodomain binding to methylated histone tails. AlphaScreen HP1-beta / biotin-H3K9me3 peptide binding. Potency, µM (top dose mostly 114 µM), usual class: inhibitors. hit rate 0.56% among 390,000; note: nearly all actives have a fitted effect of over 70% in size
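HP1-beta protein (50 nM final) preincubated 30 min at room temperature with biotinylated H3(1-18)K9me3 peptide (50 nM) in PBS pH 7.4, 0.01% Tween-20, then compound added for 30 min. AlphaScreen streptavidin donor/nickel chelate acceptor beads (10 ug/mL final), 30 min dark, luminescence read.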
A number is an active result; i = inactive; ? = inconclusive; nt = no result given; [ ] = dose if it differs, or a comment. Unless noted, calls come from the whole dose curve; as a rule, active = well fitted inhibition curve with a large enough effect; inconclusive = small, poorly fitted or top-dose-only effect; inactive = no such curve, though single readings can be large or run the other way.

SMILES | CtBP-E1A inh | BAZ2B inh | G9a block | Six1-Eya2 blk | JMJD2A Tudor inh | HP1b binding inh
CCc1ccccc1-n1c(C)nc2cc(C(=O)NCCc3ccc(Cl)cc3)ccc21 | nt | i | i | nt | i | i
CC(C)(C)Cc1nnc(NC(=O)c2ccco2)s1 | i | i | i | i | i | i
CCCSc1cc(NCCOC(=O)CCC)c([N+](=O)[O-])c2nonc12 | i | i | ? | i | i | i
COC(=O)C1(C(=O)OC)C/C=C\CCN(S(=O)(=O)c2ccccc2[N+](=O)[O-])CC1 | i | nt | nt | i | nt | nt
COc1ccc(NC(=O)CCC(=O)N/N=C/c2ccncc2)cc1 | i | i | 22µM | i | i | i
Cc1cc2nc(C(C)(C)C)c(Cc3cccc(F)c3)n2c(C)c1Br | i | nt | nt | i | nt | nt
O=C1c2ccccc2C(=O)N1CC(O)Cn1nnc2ccccc21 (centres undefined) | i | i | i | i | i | i
Cc1nc2c(-c3ccccc3)c(C)nn2c(C)c1CCC(=O)N1CCN(c2ccccc2)CC1 | nt | i | i | nt | i | i
COc1cc(NS(=O)(=O)c2ccc(NC(=O)COc3ccc(Cl)cc3Cl)cc2)nc(OC)n1 | nt | i | ? | nt | i | i
COCCSc1ccccc1C(=O)NCC1CCCO1 (centres undefined) | i | i | 6.31µM | i | i | i
CCn1c(Nc2ccccc2Cl)nc2ccccc21 | i | i | i | i | 45µM | i
CC(C)(C)C(=O)Nc1sc2c(c1C(=O)Nc1ccccn1)CCCC2 | i | i | i | i | 45µM | i
COCCn1c(=O)[nH]c2cc(C(=O)Nc3nnc(C)s3)ccc21 | i | i | 79µM | i | i | i
CCOc1ccc(-n2c(-c3ccc(OC)cc3)c[n+]3c2CCCCC3)cc1 | i | i | i | i | i | i
CCOc1ccc2c(=O)c(Oc3ccccc3OCC)coc2c1 | i | i | i | i | i | i
CCOCCCNC(=O)c1ccc2c(=O)n(CCCOCC)c(=S)[nH]c2c1 | i | i | 10µM | i | i | i
CN(C)S(=O)(=O)c1ccc(NCC2COc3ccccc3O2)c([N+](=O)[O-])c1 (centres undefined) | i | ? | ? | i | 25µM | ?
Cc1cccc(CCNC(=O)c2ccc3c(c2)N(Cc2ccccc2F)C(=O)c2ccccc2S3)c1 | nt | i | i | nt | i | i
CC(C)(C)c1ccc(-c2nnc3sc(-c4ccccn4)nn23)cc1 | ? | ? | 32µM | ? | i | i
CCc1ccc(NC(=O)CSc2nc3c([nH]c4ccccc43)c(=O)n2C)cc1 | nt | i | i | nt | i | i
CCOC(=O)N1CCN(/[N+]([O-])=N/Oc2ccc([N+](=O)[O-])cc2[N+](=O)[O-])CC1 | nt | nt | 18µM | nt | i | i
CCc1cc(C)cc(OCCNC(=O)c2ncn[nH]2)c1 | i | 50µM | i | i | ? | i
Brc1ccc(-c2nn3c(-c4ccncc4)nnc3s2)o1 | nt | i | ? | nt | nt | nt
COc1ccc(/C=C2\SC(=S)N(CCCC(=O)NNC(=O)c3ccccc3O)C2=O)cc1 | nt | 50µM | i | i | i[11.4 µM] | ?
CCCCn1c(N)c(N(CCC(C)C)C(=O)C(C)N2C(=O)c3ccccc3C2=O)c(=O)[nH]c1=O (centres undefined) | i | i | 13µM | i | i | i
SMILES | CtBP-E1A inh | BAZ2B inh | G9a block | Six1-Eya2 blk | JMJD2A Tudor inh | HP1b binding inh
Cc1cccc(Nc2nnc(SCC(=O)N(C)C3CCS(=O)(=O)C3)s2)c1C (centres undefined) | i | i | i | i | i | i
Cc1ccc(-c2cc(C(F)F)n3ncc(C(=O)N4CCCc5ccccc54)c3n2)cc1 | i | i | i | i | i | i
COc1ccccc1C1NC(c2ccc3c(c2)OCO3)=CC(c2cc(Cl)ccc2O)N1 (centres undefined) | nt | nt | nt | nt | i | i
Cc1ccc(NC(=O)C2C3CCCCC32)cc1[N+](=O)[O-] (centres undefined) | i | 20µM | nt | i | ? | i
COc1ccc(NC(=O)Nc2sc(NS(=O)(=O)c3ccccc3)nc2C)cc1 | i | i | 50µM | i | i | i
CCOC(=O)c1c(C)n(-c2ccc(C)cc2)c2ccc(O)c(CN(C)C)c12 | i | ? | 45µM | i | ? | i
O=C(c1cc2ccccc2oc1=O)N(Cc1cccs1)Cc1cccs1 | i | i | i | i | 28µM | i
CCOC(=O)c1c(C)[nH]c(C)c1C(=O)COC(=O)c1ccc(Cl)c(S(=O)(=O)NCc2ccccc2)c1 | i | ? | ? | i | 56µM | i
CC(=NNc1nc2ccccc2s1)c1ncccn1 | i | nt | nt | -92 | 45µM | i
NC1=NC(=O)/C(=C/c2cn(Cc3ccccc3)c3ccccc23)S1 | i | ? | 50µM | i | i | i
Nn1c(Cc2ccc(F)cc2)n[nH]c1=S | i | nt | 3.55µM | i | 4.47µM | i
CCCOC(=O)Nc1nc(-c2ccc(C)cc2)c(C)s1 | i | i | 50µM | i | i | i
Oc1ccc(/C=N/Nc2ccc3ccccc3c2)c(O)c1 | i | ? | 6.3µM | i | ? | ?
C[C@H](N)c1nnc(SCC(N)=O)o1 | i | 56.2µM | 12.6µM | i | i | i
CCn1c(SCC(=O)NC(=O)NC(C)(C)C)nc2ccccc21 | i | i | i | i | 11.2µM | ?
CN(CCN1CCOCC1)C(=O)c1cc(COc2ccc(F)c(F)c2)on1 | i | i | nt | i | i | i
O=C(O)c1ccccc1-c1ccccc1C(=O)Nc1cccc(Br)c1 | i | i | 44.7µM | i | i | i
CCCC(=O)NC(=S)Nc1sc2c(c1C(N)=O)CCC2 | i | i | 7.94µM | i | i | i
Cn1cccc1/C=N/NC(=O)c1cccs1 | nt | i | i | i | i | i
CCOC(=O)C1CCCN(C(=O)c2ccc3c(c2)OCO3)C1 (centres undefined) | i | i | i | i | i | i
Cc1ccc(C(=O)NCCCNC(=O)c2ccccn2)cc1 | i | i | i | i | i | i
CC12CCC(=O)N1C(C(=O)Nc1nnc(SCc3ccccc3F)s1)CS2 (centres undefined) | i | i | 79.4µM | i | i | i
CCc1nc(NCc2ccco2)c2oc3ccccc3c2n1 | i | 79µM | ? | i | i | i
